Data published in article PMC7862700, “An all-to-all approach to the identification of sequence-specific readers for epigenetic DNA modifications on cytosine”.

Columns and labels:
Assay in all cases: DAPPL (digital affinity profiling via proximity ligation, sequencing); 10 mM Tris-HCl pH 7.5, 50 mM NaCl, 1 mM DTT, 4% glycerol, room temperature, 30 min; GST-TFs on glutathione beads, 16-mer random dsDNA library, 0.1% formaldehyde crosslink after washing; high values mean tight binding
FLI1 = target: T1, FLI1 (Homo sapiens, UniProt Q01543 1-452); conditions: protein: recombinant; tags: N-terminal GST; dsDNA, one strand shown
T1 sequence: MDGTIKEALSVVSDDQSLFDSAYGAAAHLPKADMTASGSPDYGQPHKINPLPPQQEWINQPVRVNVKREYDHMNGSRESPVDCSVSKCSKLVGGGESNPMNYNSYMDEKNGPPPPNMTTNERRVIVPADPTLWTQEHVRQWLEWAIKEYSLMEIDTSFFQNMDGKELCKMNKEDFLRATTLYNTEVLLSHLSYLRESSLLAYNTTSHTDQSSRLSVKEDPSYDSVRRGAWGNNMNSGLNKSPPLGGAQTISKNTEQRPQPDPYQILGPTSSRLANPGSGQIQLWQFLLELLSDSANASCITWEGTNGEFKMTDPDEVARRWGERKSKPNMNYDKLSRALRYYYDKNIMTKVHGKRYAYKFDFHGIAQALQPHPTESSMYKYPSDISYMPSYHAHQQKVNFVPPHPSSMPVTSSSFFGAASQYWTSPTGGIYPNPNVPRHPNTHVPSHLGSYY
Procedure, shortened: (§1)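 A tag-only sample was pooled with DNA-barcoded human transcription factors that had been expressed in yeast as GST fusions and captured on glutathione beads. The pools were incubated for 30 min at room temperature with 200 nmole of a random double-stranded 16-mer DNA library in Tris/NaCl/DTT/glycerol buffer, then washed, crosslinked with 0.1% formaldehyde, proximity-ligated (BsaI/T4 ligase, 1 h, 37 °C), PCR-amplified and sequenced on an Illumina NextSeq500. Binding signal is each hexamer's read frequency for a factor divided by its frequency for the tag-only sample.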

ELK1 = target: T2, ELK1 (Homo sapiens, UniProt P19419 1-428); conditions: protein: recombinant; tags: N-terminal GST; dsDNA, one strand shown
T2 sequence: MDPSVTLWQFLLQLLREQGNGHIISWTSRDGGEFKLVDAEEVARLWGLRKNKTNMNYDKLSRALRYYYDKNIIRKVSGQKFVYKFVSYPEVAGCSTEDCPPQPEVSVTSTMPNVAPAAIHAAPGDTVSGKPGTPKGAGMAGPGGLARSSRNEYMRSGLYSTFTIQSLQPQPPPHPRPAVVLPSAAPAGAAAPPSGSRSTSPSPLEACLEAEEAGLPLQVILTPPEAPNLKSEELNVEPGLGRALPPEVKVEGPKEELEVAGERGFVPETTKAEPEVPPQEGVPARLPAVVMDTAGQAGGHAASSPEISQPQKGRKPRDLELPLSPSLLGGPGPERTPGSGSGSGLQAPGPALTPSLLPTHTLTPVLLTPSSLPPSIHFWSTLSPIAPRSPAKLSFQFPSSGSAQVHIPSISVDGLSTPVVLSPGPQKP
Procedure, shortened: as §1

GABPA = target: T3, GABPA (Homo sapiens, UniProt Q06546 1-454); conditions: protein: recombinant; tags: N-terminal GST; dsDNA, one strand shown
T3 sequence: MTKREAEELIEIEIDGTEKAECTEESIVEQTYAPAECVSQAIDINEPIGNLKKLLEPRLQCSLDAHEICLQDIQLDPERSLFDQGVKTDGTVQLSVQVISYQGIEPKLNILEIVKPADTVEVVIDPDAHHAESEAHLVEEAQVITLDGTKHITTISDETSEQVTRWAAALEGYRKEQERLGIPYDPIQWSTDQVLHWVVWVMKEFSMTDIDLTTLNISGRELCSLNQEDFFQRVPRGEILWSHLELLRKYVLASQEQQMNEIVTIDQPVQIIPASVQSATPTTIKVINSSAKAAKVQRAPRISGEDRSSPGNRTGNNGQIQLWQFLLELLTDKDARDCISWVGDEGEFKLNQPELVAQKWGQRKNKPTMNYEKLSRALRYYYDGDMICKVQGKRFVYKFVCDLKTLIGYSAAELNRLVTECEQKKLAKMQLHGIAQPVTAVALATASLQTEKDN
Procedure, shortened: as §1

ERG = target: T4, ERG (Homo sapiens, UniProt P11308 1-479); conditions: protein: recombinant; tags: N-terminal GST; dsDNA, one strand shown
T4 sequence: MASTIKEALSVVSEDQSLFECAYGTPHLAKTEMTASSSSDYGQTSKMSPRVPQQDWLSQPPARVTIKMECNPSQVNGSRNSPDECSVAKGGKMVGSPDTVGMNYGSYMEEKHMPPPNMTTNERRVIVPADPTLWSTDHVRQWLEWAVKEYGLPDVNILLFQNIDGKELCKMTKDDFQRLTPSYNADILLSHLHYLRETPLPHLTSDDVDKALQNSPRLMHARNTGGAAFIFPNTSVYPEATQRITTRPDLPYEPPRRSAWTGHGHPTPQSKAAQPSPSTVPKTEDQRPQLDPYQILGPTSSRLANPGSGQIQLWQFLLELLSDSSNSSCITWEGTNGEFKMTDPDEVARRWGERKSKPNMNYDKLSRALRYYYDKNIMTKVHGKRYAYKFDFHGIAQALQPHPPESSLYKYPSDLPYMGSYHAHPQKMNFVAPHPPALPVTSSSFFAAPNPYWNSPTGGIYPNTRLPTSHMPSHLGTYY
Procedure, shortened: as §1

ELF1 = ELF1 (Homo sapiens, UniProt P32519 1-619); conditions: protein: recombinant; tags: N-terminal GST; dsDNA, one strand shown
Procedure, shortened: as §1

EHF = target: T5, EHF (Homo sapiens, UniProt Q9NZC4 1-300); conditions: protein: recombinant; tags: N-terminal GST; dsDNA, one strand shown
T5 sequence: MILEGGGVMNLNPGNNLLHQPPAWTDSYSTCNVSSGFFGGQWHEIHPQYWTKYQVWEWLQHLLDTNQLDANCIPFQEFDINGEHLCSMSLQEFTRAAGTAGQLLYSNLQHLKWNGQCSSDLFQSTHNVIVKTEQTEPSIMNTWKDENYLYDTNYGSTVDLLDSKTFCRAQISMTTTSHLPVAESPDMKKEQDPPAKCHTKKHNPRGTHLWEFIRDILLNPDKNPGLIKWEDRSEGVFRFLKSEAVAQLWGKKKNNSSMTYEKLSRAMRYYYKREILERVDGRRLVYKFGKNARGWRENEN
Procedure, shortened: as §1

SPI1 = SPI1 (Homo sapiens, UniProt P17947 1-270); conditions: protein: recombinant; tags: N-terminal GST; dsDNA, one strand shown
Procedure, shortened: as §1

SPIB = SPIB (Homo sapiens, UniProt Q01892 1-262); conditions: protein: recombinant; tags: N-terminal GST; dsDNA, one strand shown
Procedure, shortened: as §1

FEV = target: T6, FEV (Homo sapiens, UniProt Q99581 1-238); conditions: protein: recombinant; tags: N-terminal GST; dsDNA, one strand shown
T6 sequence: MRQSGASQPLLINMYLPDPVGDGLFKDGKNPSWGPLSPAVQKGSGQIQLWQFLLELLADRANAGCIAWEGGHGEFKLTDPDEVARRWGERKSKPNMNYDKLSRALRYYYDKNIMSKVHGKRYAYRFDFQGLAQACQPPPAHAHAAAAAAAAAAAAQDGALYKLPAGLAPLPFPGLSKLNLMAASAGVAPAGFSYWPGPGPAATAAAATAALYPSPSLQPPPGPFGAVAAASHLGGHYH
Procedure, shortened: as §1

ETV5 = ETV5 (Homo sapiens, UniProt P41161 1-510); conditions: protein: recombinant; tags: N-terminal GST; dsDNA, one strand shown
Procedure, shortened: as §1

HSF1 = HSF1 (Homo sapiens, UniProt Q00613 1-529); conditions: protein: recombinant; tags: N-terminal GST; chain copies: 3; dsDNA, one strand shown
Procedure, shortened: as §1

SPIC = target: T7, SPIC (Homo sapiens, UniProt Q8N5J4 1-248); conditions: protein: recombinant; tags: N-terminal GST; dsDNA, one strand shown
T7 sequence: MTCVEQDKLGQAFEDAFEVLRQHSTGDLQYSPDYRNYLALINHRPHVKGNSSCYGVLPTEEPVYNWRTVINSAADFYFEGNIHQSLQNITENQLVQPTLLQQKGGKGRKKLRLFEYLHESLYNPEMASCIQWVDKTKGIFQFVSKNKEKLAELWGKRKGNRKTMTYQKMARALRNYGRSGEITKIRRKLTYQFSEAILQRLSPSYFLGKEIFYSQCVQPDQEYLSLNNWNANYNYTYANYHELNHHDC
Procedure, shortened: as §1

ELF4 = ELF4 (Homo sapiens, UniProt Q99607 1-663); conditions: protein: recombinant; tags: N-terminal GST; dsDNA, one strand shown
Procedure, shortened: as §1

ELK4 = target: T8, ELK4 (Homo sapiens, UniProt P28324-2 1-405); conditions: protein: recombinant; tags: N-terminal GST; dsDNA, one strand shown
T8 sequence: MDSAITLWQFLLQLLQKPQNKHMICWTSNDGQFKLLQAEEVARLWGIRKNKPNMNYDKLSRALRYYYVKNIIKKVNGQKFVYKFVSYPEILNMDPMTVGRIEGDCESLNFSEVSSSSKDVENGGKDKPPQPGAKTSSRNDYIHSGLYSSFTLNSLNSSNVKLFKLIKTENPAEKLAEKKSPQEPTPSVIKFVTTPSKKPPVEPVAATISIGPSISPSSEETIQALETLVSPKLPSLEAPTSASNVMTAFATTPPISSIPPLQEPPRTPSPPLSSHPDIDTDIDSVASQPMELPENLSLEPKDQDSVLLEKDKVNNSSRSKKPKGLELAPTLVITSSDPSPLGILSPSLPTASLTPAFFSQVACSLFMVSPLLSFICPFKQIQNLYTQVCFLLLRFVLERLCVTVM
Procedure, shortened: as §1

ETV2 = target: T9, ETV2 (Homo sapiens, UniProt O00321 1-342); conditions: protein: recombinant; tags: N-terminal GST; dsDNA, one strand shown
T9 sequence: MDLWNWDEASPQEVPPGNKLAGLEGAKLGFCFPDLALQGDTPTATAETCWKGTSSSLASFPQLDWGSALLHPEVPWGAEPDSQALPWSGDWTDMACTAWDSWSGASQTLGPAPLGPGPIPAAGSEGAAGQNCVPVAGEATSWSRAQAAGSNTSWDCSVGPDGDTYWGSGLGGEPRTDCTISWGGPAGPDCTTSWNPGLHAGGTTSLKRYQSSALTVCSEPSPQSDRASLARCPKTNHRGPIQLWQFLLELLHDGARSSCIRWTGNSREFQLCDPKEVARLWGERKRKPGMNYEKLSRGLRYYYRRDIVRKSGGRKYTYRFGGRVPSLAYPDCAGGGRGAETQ
Procedure, shortened: as §1

ELF3 = target: T10, ELF3 (Homo sapiens, UniProt P78545 1-371); conditions: protein: recombinant; tags: N-terminal GST; dsDNA, one strand shown
T10 sequence: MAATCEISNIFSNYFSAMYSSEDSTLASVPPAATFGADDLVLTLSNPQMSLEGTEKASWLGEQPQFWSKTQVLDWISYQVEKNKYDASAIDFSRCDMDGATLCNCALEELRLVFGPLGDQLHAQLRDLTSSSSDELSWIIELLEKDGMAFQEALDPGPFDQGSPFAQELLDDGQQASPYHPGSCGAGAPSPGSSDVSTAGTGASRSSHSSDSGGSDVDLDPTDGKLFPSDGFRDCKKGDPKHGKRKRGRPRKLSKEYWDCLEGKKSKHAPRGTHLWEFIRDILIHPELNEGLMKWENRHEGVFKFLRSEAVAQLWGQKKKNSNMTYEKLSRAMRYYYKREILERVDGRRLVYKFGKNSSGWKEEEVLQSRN
Procedure, shortened: as §1

CRX = CRX (Homo sapiens, UniProt O43186 1-299); conditions: protein: recombinant; tags: N-terminal GST; dsDNA, one strand shown
Procedure, shortened: as §1

ETV1 = ETV1 (Homo sapiens, UniProt P50549 1-477); conditions: protein: recombinant; tags: N-terminal GST; dsDNA, one strand shown
Procedure, shortened: as §1

ETV1, sequence (P50549 whole entry): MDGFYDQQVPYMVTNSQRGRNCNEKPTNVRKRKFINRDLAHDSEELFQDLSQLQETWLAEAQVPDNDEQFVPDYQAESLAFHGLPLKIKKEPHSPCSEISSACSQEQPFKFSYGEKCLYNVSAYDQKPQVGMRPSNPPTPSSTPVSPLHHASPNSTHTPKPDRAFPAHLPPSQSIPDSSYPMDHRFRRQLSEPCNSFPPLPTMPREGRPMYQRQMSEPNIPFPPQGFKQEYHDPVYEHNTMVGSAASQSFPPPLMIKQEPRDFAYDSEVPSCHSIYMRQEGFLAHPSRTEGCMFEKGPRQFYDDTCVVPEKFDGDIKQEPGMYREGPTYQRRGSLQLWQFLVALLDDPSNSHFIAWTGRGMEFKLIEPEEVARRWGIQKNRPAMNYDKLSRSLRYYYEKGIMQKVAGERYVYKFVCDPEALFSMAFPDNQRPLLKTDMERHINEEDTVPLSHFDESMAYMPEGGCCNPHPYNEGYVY
SPIB, sequence (Q01892 whole entry): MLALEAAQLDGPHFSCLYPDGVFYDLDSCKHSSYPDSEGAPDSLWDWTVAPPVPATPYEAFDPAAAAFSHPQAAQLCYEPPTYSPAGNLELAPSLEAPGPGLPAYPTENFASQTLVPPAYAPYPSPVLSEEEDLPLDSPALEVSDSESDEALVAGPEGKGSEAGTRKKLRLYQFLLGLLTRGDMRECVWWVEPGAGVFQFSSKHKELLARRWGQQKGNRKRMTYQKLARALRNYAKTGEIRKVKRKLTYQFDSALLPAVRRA
CRX, sequence (O43186 whole entry): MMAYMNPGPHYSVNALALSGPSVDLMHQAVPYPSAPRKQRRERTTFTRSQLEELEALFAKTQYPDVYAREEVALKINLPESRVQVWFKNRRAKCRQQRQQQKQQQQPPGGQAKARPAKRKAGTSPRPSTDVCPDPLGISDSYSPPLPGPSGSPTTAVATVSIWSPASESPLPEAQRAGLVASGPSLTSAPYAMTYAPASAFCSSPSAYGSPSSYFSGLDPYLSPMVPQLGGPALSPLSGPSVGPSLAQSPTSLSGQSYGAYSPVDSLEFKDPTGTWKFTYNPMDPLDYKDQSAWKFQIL
ETV5, sequence (P41161 whole entry): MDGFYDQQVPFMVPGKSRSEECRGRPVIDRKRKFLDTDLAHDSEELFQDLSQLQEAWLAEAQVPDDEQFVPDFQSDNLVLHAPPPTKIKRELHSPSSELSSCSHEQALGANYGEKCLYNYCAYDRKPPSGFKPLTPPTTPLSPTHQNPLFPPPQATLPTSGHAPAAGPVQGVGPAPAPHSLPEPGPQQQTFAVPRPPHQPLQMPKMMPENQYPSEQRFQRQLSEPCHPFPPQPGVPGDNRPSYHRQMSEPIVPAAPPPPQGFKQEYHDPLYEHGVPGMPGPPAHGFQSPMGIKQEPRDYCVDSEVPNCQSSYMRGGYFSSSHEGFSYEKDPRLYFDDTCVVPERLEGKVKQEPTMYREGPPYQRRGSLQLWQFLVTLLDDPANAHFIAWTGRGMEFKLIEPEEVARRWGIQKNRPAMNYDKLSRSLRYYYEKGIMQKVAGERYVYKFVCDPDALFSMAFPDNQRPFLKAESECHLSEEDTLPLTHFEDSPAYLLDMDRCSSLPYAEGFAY
ELF1, sequence (P32519 whole entry): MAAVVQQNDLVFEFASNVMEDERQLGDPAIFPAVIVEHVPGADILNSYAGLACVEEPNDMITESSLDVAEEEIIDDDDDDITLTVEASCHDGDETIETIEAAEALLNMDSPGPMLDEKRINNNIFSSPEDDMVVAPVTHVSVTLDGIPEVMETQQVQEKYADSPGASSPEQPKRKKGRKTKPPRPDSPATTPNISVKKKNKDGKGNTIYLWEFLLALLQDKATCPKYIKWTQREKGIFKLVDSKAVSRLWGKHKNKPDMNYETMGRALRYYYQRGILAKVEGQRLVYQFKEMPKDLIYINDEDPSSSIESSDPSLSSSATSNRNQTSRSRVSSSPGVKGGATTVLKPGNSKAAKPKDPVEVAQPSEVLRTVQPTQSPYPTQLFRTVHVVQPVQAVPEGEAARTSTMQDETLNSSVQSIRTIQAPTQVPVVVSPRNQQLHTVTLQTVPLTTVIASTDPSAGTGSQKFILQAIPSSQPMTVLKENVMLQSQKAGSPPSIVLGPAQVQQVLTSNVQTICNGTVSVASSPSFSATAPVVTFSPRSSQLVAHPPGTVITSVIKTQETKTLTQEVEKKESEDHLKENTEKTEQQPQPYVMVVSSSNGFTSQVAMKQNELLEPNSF
HSF1, sequence (Q00613 whole entry): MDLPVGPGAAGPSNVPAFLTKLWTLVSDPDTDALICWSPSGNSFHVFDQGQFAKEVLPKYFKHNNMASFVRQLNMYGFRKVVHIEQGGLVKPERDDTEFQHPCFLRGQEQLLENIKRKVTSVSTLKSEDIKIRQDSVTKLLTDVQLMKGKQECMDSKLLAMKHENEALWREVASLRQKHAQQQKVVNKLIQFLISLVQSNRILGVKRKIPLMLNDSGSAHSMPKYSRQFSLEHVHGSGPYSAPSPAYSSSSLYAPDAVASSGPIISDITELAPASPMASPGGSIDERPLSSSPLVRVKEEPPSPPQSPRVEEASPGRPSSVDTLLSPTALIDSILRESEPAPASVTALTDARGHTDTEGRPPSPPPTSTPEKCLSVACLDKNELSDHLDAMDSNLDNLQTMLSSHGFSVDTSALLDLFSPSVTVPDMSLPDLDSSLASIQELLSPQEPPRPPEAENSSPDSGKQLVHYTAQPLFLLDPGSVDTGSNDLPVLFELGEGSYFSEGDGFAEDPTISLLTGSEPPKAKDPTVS
ELF4, sequence (Q99607 whole entry): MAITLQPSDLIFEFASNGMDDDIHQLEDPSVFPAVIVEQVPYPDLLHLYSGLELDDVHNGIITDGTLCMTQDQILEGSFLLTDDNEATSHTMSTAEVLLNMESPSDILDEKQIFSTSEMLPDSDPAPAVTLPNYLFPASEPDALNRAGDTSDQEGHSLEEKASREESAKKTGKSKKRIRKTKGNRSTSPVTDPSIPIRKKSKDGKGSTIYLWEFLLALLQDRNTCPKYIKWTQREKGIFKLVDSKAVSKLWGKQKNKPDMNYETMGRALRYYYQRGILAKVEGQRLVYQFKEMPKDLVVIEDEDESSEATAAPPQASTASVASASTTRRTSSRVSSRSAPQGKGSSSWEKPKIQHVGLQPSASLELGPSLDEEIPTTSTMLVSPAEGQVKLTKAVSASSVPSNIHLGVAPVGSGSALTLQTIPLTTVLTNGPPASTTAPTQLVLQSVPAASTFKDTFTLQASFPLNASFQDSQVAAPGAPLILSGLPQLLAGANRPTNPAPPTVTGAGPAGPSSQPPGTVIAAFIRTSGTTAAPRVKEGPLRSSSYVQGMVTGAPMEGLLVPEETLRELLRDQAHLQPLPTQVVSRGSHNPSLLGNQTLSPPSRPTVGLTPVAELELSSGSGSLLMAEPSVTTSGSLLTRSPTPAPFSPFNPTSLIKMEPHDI

For TATCGC, the binding signal (FLI1) was 1.13 fold enrichment (6-mer frequency, TF over GST control), the binding signal (ELK1) was 1.16 fold enrichment (6-mer frequency, TF over GST control) and the binding signal (GABPA) was 1.23 fold enrichment (6-mer frequency, TF over GST control). The binding signal (ERG) was 1.15 fold enrichment (6-mer frequency, TF over GST control), the binding signal (ELF1) was 1.16 fold enrichment (6-mer frequency, TF over GST control) and the binding signal (EHF) was 1.28 fold enrichment (6-mer frequency, TF over GST control). For the same sequence, the binding signal (SPI1) was 1.08 fold enrichment (6-mer frequency, TF over GST control), the binding signal (SPIB) was 1.16 fold enrichment (6-mer frequency, TF over GST control) and the binding signal (FEV) was 1.17 fold enrichment (6-mer frequency, TF over GST control). For the same sequence, the binding signal (ETV5) was 1.13 fold enrichment (6-mer frequency, TF over GST control), the binding signal (HSF1) was 1.22 fold enrichment (6-mer frequency, TF over GST control) and the binding signal (SPIC) was 1.21 fold enrichment (6-mer frequency, TF over GST control). The binding signal (ELF4) was 1.23 fold enrichment (6-mer frequency, TF over GST control), the binding signal (ELK4) was 1.3 fold enrichment (6-mer frequency, TF over GST control) and the binding signal (ETV2) was 1.07 fold enrichment (6-mer frequency, TF over GST control). For the same sequence, the binding signal (ELF3) was 1.1 fold enrichment (6-mer frequency, TF over GST control), the binding signal (CRX) was 1.41 fold enrichment (6-mer frequency, TF over GST control) and the binding signal (ETV1) was 1.22 fold enrichment (6-mer frequency, TF over GST control).
